The source of these data is PubChem BioAssay AID1745849 (National Center for Advancing Translational Sciences (NCATS), 2022).

Screen size: about 2,100 compounds; about 320 (15%) were called active. Roughly 52% stayed inconclusive and do not appear here. Calls come from the whole dose curve; as a rule, active = well fitted cell-killing curve with a large enough effect; inconclusive = small, poorly fitted or top-dose-only effect, or effect the other way; inactive = flat fitted curve, though single readings scatter. Some of the results follow. Where a call stands in place of a potency, no number is given.
Potency is the fitted concentration of half-maximal effect.

This test can be described thus: Viability Counterscreen for CMV-Luciferase Assay of Inhibitors of ATXN expression. Note: nearly all actives have a fitted effect of over 55% in size. The following applies: HEK-293 CMV-luciferase cells viability, protease fluorescence, 24 h. In a few lines: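 HEK-293 cells stably expressing CMV-luciferase, treated 24 hr at 37 °C with compounds (several concentrations). Viability by Gly-Phe-AFC fluorescence (25 uM final, 30 min); reporter by SteadyGlo luminescence after 5 min.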
A general note: A counterscreen serves to expose hits that act by an unwanted route or on another target.
As to `Cc1ccccc1N1CCN(Cc2c[nH]c3ccccc23)CC1`, the Potency result is “inactive”.

Consider `NC(=S)n1[nH]c(-c2ccc([N+](=O)[O-])cc2)c(N=Nc2cccc(Cl)c2)c1=O`, for which the Potency is 14.1 µM (active).

Take `CCN1C(=O)/C(=C/c2nc3ccccc3c(=O)n2-c2ccccc2)c2ccccc21`: the Potency was 12.6 µM (active).

`O=[N+]([O-])c1c(Nc2ccccn2)cc(Cl)c2nonc12`: the Potency is 11.2 µM (active).

In the case of `NC(=O)CC(NC(=O)Cc1ccc(Br)cc1)c1ccc(NC2CCCC2)c([N+](=O)[O-])c1` (stereo unspecified), the Potency was 3.16 µM (active).

For `O=C(N/N=C\c1c(O)ccc2ccccc12)c1ccc(Cn2cccn2)o1`, the Potency entry was “inactive”.

`CCn1cc(C(=O)NCCCN2CCCC(C)C2)c(=O)c2cc(S(=O)(=O)N3CCc4ccccc4C3)ccc21` (stereo unspecified): the Potency entry was “inactive”.

Regarding `CCn1cc(C(=O)NCc2cccc(F)c2)c(=O)c2cc(F)c(N3CCN(C(=O)c4ccco4)CC3)cc21`, the Potency is 22.4 µM (active).

Regarding `CCOc1ccccc1NC(=O)CCCc1nc2ccccc2c(=O)[nH]1`, the Potency result was “inactive”.

As to `Cc1ccn2c(Nc3ccccc3C)c(-c3ccccn3)nc2c1`, the Potency is 8.91 µM (active).

`CN(C)CCCNc1nc2cc(-c3cccc(Cl)c3)sc2c(=O)n1C`: the Potency entry was “inactive”.

As for `Cc1ccc(OCC(O)Cn2c(=N)n(CCN3CCCCC3)c3ccccc32)cc1` (stereo unspecified), the Potency result was “inactive”.

As for `O=C(Nc1nc(-c2ccc(S(=O)(=O)N3CCOCC3)cc2)cs1)c1ccccc1`, the Potency entry was “inactive”.

Consider `OCCNc1c2ccccc2nc2ccccc12`, for which the Potency result was “inactive”.

For the compound `CCCOc1ccc(C(=O)C(CN2CCOCC2)c2ccccc2)cc1` (stereo unspecified), the Potency is 25.1 µM (active).

As to `O=C(NNC(=O)c1cnccn1)c1ccc(Cl)c(Cl)c1`, the Potency is 22.4 µM (active).

Consider `COC(=O)c1cc(Cl)ccc1NCC(N)c1ccccc1` (stereo unspecified), for which the Potency result is “inactive”.

For `S=C(NCCCN1CCOCC1)N1CCN(c2nc(-c3ccccc3)cs2)CC1`, the Potency result is “inactive”.

Take `CCn1c(-c2ccc(C)cc2)nn(CC(=O)NCCc2ccccc2)c1=S`: the Potency result is “inactive”.

For the compound `CCc1nc2ccc(C(=O)N(C)Cc3ccccc3)cn2c1N(C)Cc1ccc(OC)cc1`, the Potency entry is “inactive”.

Turning to `Cc1cc(SCC(=O)N/N=C/c2ccc(O)cc2O)nc2ccccc12`, the Potency is 12.6 µM (active).

`CCCC[C@@H](CNC)NC[C@H](NCCCCC1CCCCC1)C(C)C`: the Potency was 28.2 µM (active).

`O=C(Nc1ccc(NC(=O)c2ccco2)cc1)c1ccc2c(c1)OCCO2`: the Potency entry was “inactive”.

Turning to `COc1cc2nc(CN(C)Cc3ccc(SC)cc3)[nH]c(=O)c2cc1OC`, the Potency entry was “inactive”.

As for `CC(C)Cn1c(/C=N/Nc2nc3ccccc3[nH]2)nc2ccccc21`, the Potency entry is “inactive”.

Consider `O=S(=O)(Nc1cccc2cccnc12)c1ccccc1`, for which the Potency result was “inactive”.

On to `COc1ccc(-c2c[n+]3c(n2-c2ccc(C)cc2)CCCCC3)cc1`, for which the Potency was 12.6 µM (active).

With `O=C(/C=C\c1ccccc1)NCC(=O)N/N=C/c1ccc(O)cc1O`, the Potency is 10 µM (active).

With `CCc1cc2c(=O)c(-c3cnn(-c4ccccc4)c3)coc2c(CN2CCOCC2)c1O`, the Potency entry was “inactive”.

Turning to `O=C1C=C(NCCc2cc(Br)c(O)c(Br)c2)C(=O)c2ncccc21`, the Potency was 8.91 µM (active).

Take `O=C(NCCc1csc(-c2cccnc2)n1)c1cccc(Cl)c1`: the Potency entry is “inactive”.

For the compound `Cc1ccc(NC(=O)c2ccc(-c3nn(C)c(=O)c4ccccc34)cc2)cc1`, the Potency entry was “inactive”.

Regarding `Cc1nnc(SCC(N)=O)n1CC1CCCO1` (stereo unspecified), the Potency entry is “inactive”.

With `Cc1csc(NC(=O)COCC(=O)O)c1-c1nc2ccccc2s1`, the Potency entry is “inactive”.

For `Oc1c(C(Nc2cccc(C(F)(F)F)c2)c2ccncc2)ccc2cccnc12` (stereo unspecified), the Potency was 8.91 µM (active).

Turning to `CC(C)C[C@H](NC(=O)c1[nH]cnc1C(=O)Nc1ccc(CNC(=O)OC(C)(C)C)cc1)C(=O)OCc1ccccc1`, the Potency result was “inactive”.

Turning to `Cc1nn(-c2ccccc2)c2nc(-c3cccs3)cc(C(=O)NN)c12`, the Potency result is “inactive”.

Regarding `CCOC(=O)c1c(NC(=O)C(Sc2ccccc2)c2ccccc2)sc(C(=O)N(C)C)c1C` (stereo unspecified), the Potency result was “inactive”.

Consider `C=CCOC(=O)C1=C(C)NC(SCC)=C(C#N)C1c1ccc(Cl)cc1` (stereo unspecified), for which the Potency entry is “inactive”.

On to `Cc1cc(C)c2c(CC(=O)Nc3ccc(Cl)cn3)coc2c1`, for which the Potency result is “inactive”.

For the compound `CN(C)C(CNC(=O)c1cccc(S(=O)(=O)N2CCN(c3ccc(F)cc3)CC2)c1)c1ccccc1` (stereo unspecified), the Potency entry was “inactive”.

As for `COc1ccc(C(=O)N/N=C/c2ccc(N(C)c3ccccc3)cc2)cc1`, the Potency result is “inactive”.

`CN(CCc1ccccc1)c1cc2c(c3c1ccn3C)C1CCC2O1` (stereo unspecified): the Potency entry is “inactive”.

As to `CC(C)COc1cccc(C(=O)N(CC(=O)Nc2ccccc2C(F)(F)F)Cc2ccco2)c1`, the Potency entry is “inactive”.

Consider `CC(=O)C(=Cc1cccc(C#N)c1)C(=O)c1ccccc1`, for which the Potency was 22.4 µM (active).

Take `CC1(C(=O)NC2CCN(Cc3ccccc3)CC2)CCN1Cc1ccc2ccccc2c1` (stereo unspecified): the Potency entry was “inactive”.

`COc1cccc(C(=O)Oc2c(CN3CCOCC3)cc(Cl)c3cccnc23)c1`: the Potency result is “inactive”.

Take `O=C(Oc1c(CN2CCOCC2)cc(Cl)c2cccnc12)c1cccs1`: the Potency entry was “inactive”.

As to `O=C(C1CC(=O)N(c2ccc3c(c2)OCCO3)C1)N1CCN(c2ccccc2)CC1` (stereo unspecified), the Potency entry was “inactive”.

Consider `CCCc1ccc(O)c(N=Cc2cc(Br)cc(OCC)c2O)c1`, for which the Potency result is “inactive”.

Regarding `O=S(=O)(c1ccc2c(c1)OCCO2)N1CCC(c2nc3ccc(Cl)cc3[nH]2)CC1`, the Potency result was “inactive”.

Consider `Cc1cccn2c(Nc3ccccc3)c(-c3ccccn3)nc12`, for which the Potency result was “inactive”.

For `Cc1ccc(OCC(=O)c2cc(C)n(Cc3cccs3)c2C)c([N+](=O)[O-])n1`, the Potency entry is “inactive”.

With `Cc1c(C(=O)NCc2ccc(Cl)c(Cl)c2)sc(=O)n1Cc1ccc(S(C)(=O)=O)cc1`, the Potency entry was “inactive”.

As to `Nc1ccn(C2OC(COP(=O)(O)O)C(O)C2O)c(=O)n1` (stereo unspecified), the Potency result is “inactive”.

With `CCCC(=O)Nc1c(C(=O)OCC)[nH]c2ccccc12`, the Potency result is “inactive”.

On to `N#Cc1ccc(-c2nc3cc(Cl)ccc3c(=O)n2O)cc1`, for which the Potency result was “inactive”.

Regarding `COc1ccc(NC(C)C(=O)N/N=C/c2c(O)ccc3ccccc23)cc1` (stereo unspecified), the Potency was 8.91 µM (active).

Consider `CCc1ccc(OCC(=O)N/N=C(\C)c2ccc(O)cc2O)cc1`, for which the Potency result is “inactive”.

Consider `CC1CC2(C)Oc3ccccc3CC2C(C)C1CNCCCN(C)C` (stereo unspecified), for which the Potency is 35.5 µM (active).

As for `CCc1nc2ccccc2c(C(=O)OCC(=O)Nc2ccc(NC(C)=O)cc2)c1C`, the Potency entry is “inactive”.
